From PubChem
A selection: hits, their analogues and other compounds. The true share with any hit is near 6.6%.
RGS4 inh: blocks human RGS4-accelerated GTP hydrolysis. Transcreener GDP fluorescence polarization, RGS4-accelerated GTP hydrolysis. Potency, µM (doses to about 114 µM), usual class: inhibitors. AID 504845. P49798. 0.039% of 390,000 active; also: nearly all actives have a fitted effect of over 75% in size
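MLSMR compounds (23 nl, pin-transferred) preincubated 10 min at room temperature with a 500nM (2x) first reagent, then RGS4 at 900nM (2x) plus Transcreener GDP mix added; fluorescence polarization (620/688 nm) read before and after 90 min at 30 °C.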
KB-3-1 cytotox: kills parental KB-3-1 adenocarcinoma cells. KB-3-1 viability, CellTiter-Glo ATP luminescence, 72 h. Potency, µM (doses to about 46.1 µM), usual class: cytotoxic. 1.4% of 400,000 active; also: nearly all actives have a fitted effect of over 60% in size
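KB-3-1 parental drug-naive adenocarcinoma cells in DMEM/10% FBS, incubated 72 h at 37 C with pin-transferred compounds across a concentration series. Viability by CellTiter-Glo luminescence; concentration-response curves fitted after normalization.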
MCF10A rerep: induces DNA re-replication in MCF 10a normal breast cells | MCF 10A DNA re-replication, Hoechst nuclear intensity, 48 h | Potency, µM (series often up to 46.1 µM), hits mostly activators | 2.9% of 350,000 active; also: nearly all actives have a fitted effect of over 50% in size
SW480 rereplic: DNA re-replication induction in SW480 cells | SW480 DNA re-replication, Hoechst DNA content imaging, 48 h | Potency, µM (highest dose often 46.1 µM), most hits filed as activators | 1.8% of 340,000 active; also: nearly all actives have a fitted effect of over 55% in size
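SW480 cells exposed to compounds for 48 hr at 37 C, 5% CO2, then Hoechst-stained 40 min. Nuclear DNA content imaged by fluorescence scanning (405 nm excitation, 500-530 nm emission); re-replication scored as increased high-intensity nuclei.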
KB-V1 MDR tox: kills drug-selected multidrug resistant KB-V1 cells. Potency, µM (series often up to 46.1 µM), usual class: cytotoxic. KB-V1 MDR cells viability, CellTiter-Glo, 72 h. 3.4% of 400,000 active. AID 1347076; also: nearly all actives have a fitted effect of over 60% in size
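Compound-treated KB-V1 multidrug-resistant cells, 72 h, 37 degrees C; viability by CellTiter-Glo. Fitted qHTS curves give the values.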
PTAP TSG101 blk: blocks PTAP/TSG101 interaction to inhibit HIV-1 budding; 340,000 tested, under 10 active; Potency, µM (highest dose often 115 µM), actives largely listed as inhibitors; Fluorescence polarization, FITC-PTAP peptide / Tsg101 binding; Q99816; AID 493005; active = well fitted inhibition curve with a large enough effect in the main read-out, with a control signal flat, not every such curve was filed as active; inconclusive = small, poorly fitted or top-dose-only effect, or effect the other way, or a change in a side signal; inactive = no such curve, though single readings can be large or run the other way
Target sequence (Q99816 whole entry, looked up): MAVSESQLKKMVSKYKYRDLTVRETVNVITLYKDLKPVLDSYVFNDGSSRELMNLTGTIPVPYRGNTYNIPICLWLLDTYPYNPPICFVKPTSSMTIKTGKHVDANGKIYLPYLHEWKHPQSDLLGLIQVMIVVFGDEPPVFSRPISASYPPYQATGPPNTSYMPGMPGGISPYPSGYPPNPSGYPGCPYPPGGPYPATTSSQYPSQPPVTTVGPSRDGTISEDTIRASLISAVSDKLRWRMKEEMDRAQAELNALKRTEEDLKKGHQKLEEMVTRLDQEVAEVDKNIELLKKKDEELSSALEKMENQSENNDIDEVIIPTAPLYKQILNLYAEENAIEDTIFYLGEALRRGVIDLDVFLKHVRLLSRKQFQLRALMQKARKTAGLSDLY
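Compounds were pin-transferred onto Tsg101 binding domain (10 uM final) in HEPES pH 7.5 buffer, then FITC-PTAP peptide was added at 50 nM final. After 20 min at RT, polarization reported peptide displacement across a qHTS concentration series.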
Each line names hits and unclear results; the compound was inactive in the other large screens. Unless noted, calls follow the shape of the dose curve; as a rule, active = well fitted curve in the direction sought with a large enough effect; inconclusive = small, poorly fitted or top-dose-only effect, or another doubt; inactive = no such curve, though single readings can be large; an effect the other way counts as inactive or inconclusive.

COc1cccc(-c2cn3c(n2)sc2cc(C(=O)NCCc4ccc(OC)c(OC)c4)ccc23)c1	none (no result: KB-3-1 cytotox, MCF10A rerep, SW480 rereplic, KB-V1 MDR tox, PTAP TSG101 blk)
COc1cc2c(cc1OC)C(C)N(C(=O)c1ccc(Br)o1)CC2 (configuration not stated)	KB-3-1 cytotox 20.6µM, KB-V1 MDR tox 13µM
Cc1cc(Sc2nnc(N)s2)c2ccccc2n1	MCF10A rerep inconclusive
Cc1ccccc1CNC(=O)Cc1csc2ccccc12	none (no result: KB-3-1 cytotox, MCF10A rerep, SW480 rereplic, KB-V1 MDR tox, PTAP TSG101 blk)
CCOC(=O)N1CCN(C(=O)CN(c2ccc(OCc3ccccc3)cc2)S(C)(=O)=O)CC1	KB-V1 MDR tox 5.2µM
CCOC(=O)[C@]12CCCC=C1N(Cc1cccc3ccccc13)C(=O)[C@H](CC(=O)N1CCCCC1)C2	KB-3-1 cytotox inconclusive, KB-V1 MDR tox 9.2µM (no result: RGS4 inh, MCF10A rerep, SW480 rereplic, PTAP TSG101 blk)
C/C(=N\NC(=O)Cc1ccccc1)c1cccs1	MCF10A rerep 18.4µM
Cc1cccc(N2CCN(C(=O)CSCc3c(C)noc3C)CC2)c1C	KB-3-1 cytotox 3.66µM, KB-V1 MDR tox 1.84µM
COc1cccc2c1OCC(CN1CCN(Cc3ccccc3F)C(CCO)C1)=C2 (configuration not stated)	MCF10A rerep 0.73µM, SW480 rereplic inconclusive, KB-V1 MDR tox inconclusive
O=C(N/N=C/c1cc(Cl)ccc1O)c1ccncc1	KB-3-1 cytotox inconclusive, MCF10A rerep inconclusive, SW480 rereplic 0.65µM, KB-V1 MDR tox inconclusive
FC(F)(F)c1nnc2sc(-c3ccccn3)nn12	none
Cn1ccc(C(=O)N/N=C/c2c[nH]c3ccccc23)n1	KB-3-1 cytotox 18.4µM
CCC(C)NC(=O)CSc1nc2cc3c(cc2c(=O)n1CCCC(=O)NCCc1ccc(OC)c(OC)c1)OCO3 (configuration not stated)	none (no result: KB-3-1 cytotox, MCF10A rerep, SW480 rereplic, KB-V1 MDR tox, PTAP TSG101 blk)
CCC(=O)C1=C(c2cccc(OC)c2)N(C(=O)CC)n2c(nnc2C2CCCCC2)S1	none (no result: KB-3-1 cytotox, MCF10A rerep, SW480 rereplic, KB-V1 MDR tox, PTAP TSG101 blk)
C=CCN1C(=O)C(CC(=O)O)SC1=Nc1ccc(C)cc1 (configuration not stated)	MCF10A rerep 2.59µM
CCOc1ccccc1Nc1nc(-c2cccc(Cl)c2)c2c(n1)-c1ccccc1OC2	RGS4 inh inconclusive (no result: MCF10A rerep, SW480 rereplic, PTAP TSG101 blk)
CCN1CCN(Cc2ccc(NC(=O)c3cc(NC(=O)c4cnn(-c5ccccc5)c4N)cc(OC)c3)cc2C(F)(F)F)CC1	MCF10A rerep 15µM
Cn1cc(S(=O)(=O)N2CCOCC2)cc1C(=O)Nc1ccc(Cl)c(C(F)(F)F)c1	none (no result: KB-3-1 cytotox, MCF10A rerep, SW480 rereplic, KB-V1 MDR tox, PTAP TSG101 blk)
CN1CCN(C(=O)c2cc(COc3ccc(F)cc3Cl)on2)CC1c1ccccc1 (configuration not stated)	KB-3-1 cytotox 16.4µM, MCF10A rerep 20.6µM, SW480 rereplic inconclusive
COc1ccc(-n2c(/C=C/c3cccc4ccccc34)nc3ccccc3c2=O)cc1Cl	KB-3-1 cytotox inconclusive, KB-V1 MDR tox inconclusive (no result: MCF10A rerep, SW480 rereplic, PTAP TSG101 blk)
CCc1ccc(-c2nc(CN3CCCC(C(=O)NCCc4ccc(OC)c(OC)c4)C3)c(C)o2)cc1 (configuration not stated)	KB-3-1 cytotox 23µM, MCF10A rerep inconclusive, KB-V1 MDR tox 2.3µM
CCCCCCCCN1C(=O)[C@H](CC(=O)N2CCSCC2)C[C@@]2(C(=O)OCC)CCCC=C12	KB-3-1 cytotox inconclusive, KB-V1 MDR tox 23µM (no result: RGS4 inh, MCF10A rerep, SW480 rereplic, PTAP TSG101 blk)
CCCNC(=O)Cn1nc(-c2ccc(C)c(C)c2)c2cnc3ccc(OC)cc3c21	none (no result: MCF10A rerep, SW480 rereplic, PTAP TSG101 blk)
CNc1ccc(/C=C2\C=Cc3ccccc32)cc1Br	none (no result: RGS4 inh, MCF10A rerep, SW480 rereplic, PTAP TSG101 blk)
CC(Sc1nnc2ccccn12)C(=O)Nc1ncc(Cl)cc1Cl (configuration not stated)	none
CCCCOc1ccc(C(=O)N(Cc2ccc(N(C)C)cc2)Cc2ccco2)cc1	none (no result: KB-3-1 cytotox, MCF10A rerep, SW480 rereplic, KB-V1 MDR tox, PTAP TSG101 blk)
COc1cc2c(NC3CCN(C)CC3)nc(N3CCCN(C)CC3)nc2cc1OCCCN1CCCCC1	KB-3-1 cytotox inconclusive (no result: RGS4 inh, MCF10A rerep, SW480 rereplic, PTAP TSG101 blk)
Cc1cccc(C)c1NC(=O)CSc1nccn1C	none (no result: MCF10A rerep, SW480 rereplic, PTAP TSG101 blk)
COc1ccc(NS(=O)(=O)c2cccc(C(=O)N/N=C/c3c(F)c(F)c(F)c(F)c3F)c2)cc1	MCF10A rerep 18µM, SW480 rereplic inconclusive
CC(C)c1ccc2c(c1)NC(c1ccc(F)cc1)=NC(c1cccs1)=N2	KB-V1 MDR tox inconclusive (no result: MCF10A rerep, SW480 rereplic, PTAP TSG101 blk)
